Experimental data: PubChem BioAssay AID1159580 (chemical genetic matrix, 2015)
Out of some 5,500 compounds screened, about 2,000 (36%) were called active. Roughly 18% stayed inconclusive and do not appear here. Rule as the data show it: active = normalized growth mostly below about 0.91 (no sharp cut-off); inconclusive = no clear call, values can overlap the other calls; inactive = mostly above about 0.92. The list shows a part of the results.

Experiment: chemical genetic growth profiling, strain panel (AID 1159580);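 also: tested at 20 µM; growth read once vehicle control cultures reached saturation at 30 °C; 1 = growth at the plate median or of vehicle wells; lower values mean less growth of the strain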
Details: growth OD
[1] = S. cerevisiae deletion strains, locus YBR229C, strain ROT2, hits give low values
[2] = S. cerevisiae deletion strains, locus YDL101C, strain DUN1, hits give low values
[3] = S. cerevisiae deletion strains, locus YDR150W, strain NUM1, hits give low values
[4] = S. cerevisiae deletion strains, locus YEL061C, strain CIN8, hits give low values
[5] = S. cerevisiae deletion strains, locus YHR030C, strain SLT2, hits give low values
[6] = S. cerevisiae deletion strains, locus YJR043C, strain POL32, hits give low values
[7] = S. cerevisiae deletion strains, locus YLR039C, strain RIC1, hits give low values
[8] = S. cerevisiae deletion strains, locus YLR262C, strain YPT6, hits give low values
[9] = S. cerevisiae deletion strains, locus YMR263W, strain SAP30, hits give low values
[10] = S. cerevisiae deletion strains, locus YMR307W, strain GAS1, hits give low values
[11] = S. cerevisiae deletion strains, locus YPL055C, strain LGE1, hits give low values

Measured: normalized growth

Cc1cc(I)c(C)cc1I
inactive: S. cerevisiae deletion strains, locus YAL013W, strain DEP1, hits give low values 1.01 | [1] 0.989 | S. cerevisiae deletion strains, locus YCL061C, strain MRC1, hits give low values 0.994 | [2] 1.02 | S. cerevisiae deletion strains, locus YDL134C, strain PPH21, hits give low values 0.986 | [3] 1.04 | [4] 0.966 | S. cerevisiae deletion strains, locus YGR078C, strain PAC10, hits give low values 1 | [5] 0.805 | S. cerevisiae deletion strains, locus YHR087W, strain rtc3, hits give low values 0.979 | [6] 0.994 | S. cerevisiae deletion strains, locus YJR075W, strain HOC1, hits give low values 0.976 | [7] 0.955 | S. cerevisiae deletion strains, locus YLR058C, strain SHM2 (second series), hits give low values 0.992 | S. cerevisiae deletion strains, locus YLR085C, strain ARP6, hits give low values 0.953 | [8] 0.872 | S. cerevisiae deletion strains, locus YML094W, strain GIM5, hits give low values 0.95 | S. cerevisiae deletion strains, locus YMR219W, strain ESC1, hits give low values 1 | [9] 0.976 | [10] 0.7 | S. cerevisiae deletion strains, locus YNL153C, strain GIM3, hits give low values 0.984 | S. cerevisiae deletion strains, locus YNL298W, strain CLA4 (second series), hits give low values 0.935 | S. cerevisiae deletion strains, locus YNL322C, strain KRE1, hits give low values 1 | S. cerevisiae deletion strains, locus YNR030W, strain Alg12, hits give low values 0.943 | [11] 0.966 | S. cerevisiae deletion strains, locus YPL241C, strain CIN2, hits give low values 0.978 | S. cerevisiae deletion strains, locus YPR135W, strain CTF4, hits give low values 0.925

CCC/C=C1\OC(=O)C2=C1CCC=C2
active: S. cerevisiae deletion strains, locus YGL086W, strain mad1, hits give low values 0.929 | S. cerevisiae deletion strains, locus YKL009W, strain mrt4, hits give low values 0.868
inactive: S. cerevisiae deletion strains, locus YBR021W, strain FUR4, hits give low values 0.967 | [1] 1.01 | S. cerevisiae deletion strains, locus YCL029C, strain bik1, hits give low values 0.978 | S. cerevisiae deletion strains, locus YDL035C, strain GPR1, hits give low values 0.952 | S. cerevisiae deletion strains, locus YDL074C, strain BRE1, hits give low values 0.945 | [2] 0.984 | S. cerevisiae deletion strains, locus YDL185W, strain tfp1, hits give low values 0.986 | S. cerevisiae deletion strains, locus YDL192W, strain arf1, hits give low values 0.972 | S. cerevisiae deletion strains, locus YDR101C, strain arx1, hits give low values 0.949 | [3] 1.02 | S. cerevisiae deletion strains, locus YDR162C, strain NBP2, hits give low values 0.993 | S. cerevisiae deletion strains, locus YDR318W, strain mcm21, hits give low values 0.998 | S. cerevisiae deletion strains, locus YDR388W, hits give low values 0.978 | S. cerevisiae deletion strains, locus YDR502C, strain sam2, hits give low values 0.957 | [4] 1 | S. cerevisiae deletion strains, locus YER110C, hits give low values 0.971 | S. cerevisiae deletion strains, locus YER155C, strain BEM2, hits give low values 1.03 | S. cerevisiae deletion strains, locus YER167W, strain BCK2, hits give low values 0.998 | S. cerevisiae deletion strains, locus YGL078C, strain dbp3, hits give low values 0.963 | S. cerevisiae deletion strains, locus YGL248W, strain PDE1, hits give low values 0.975 | S. cerevisiae deletion strains, locus YGR135W, strain pre9, hits give low values 0.965 | S. cerevisiae deletion strains, locus YGR252W, strain gcn5, hits give low values 0.974 | [5] 1.02 | S. cerevisiae deletion strains, locus YHR079C, strain IRE1 (second series), hits give low values 0.987 | S. cerevisiae deletion strains, locus YHR094C, strain hxt1, hits give low values 0.982 | S. cerevisiae deletion strains, locus YHR129C, strain ARP1, hits give low values 0.989 | S. cerevisiae deletion strains, locus YHR200W, strain rpn10, hits give low values 0.986 | S. cerevisiae deletion strains, locus YIL066C, strain RNR3, hits give low values 0.97 | S. cerevisiae deletion strains, locus YIL073C, strain SPO22, hits give low values 0.93 | S. cerevisiae deletion strains, locus YIL125W, strain kgd1, hits give low values 0.973 | S. cerevisiae deletion strains, locus YIR030C, strain dcg1, hits give low values 0.988 | S. cerevisiae deletion strains, locus YJL095W, strain BCK1, hits give low values 0.968 | S. cerevisiae deletion strains, locus YJL134W, strain LCB3, hits give low values 1.01 | S. cerevisiae deletion strains, locus YJL168C, strain set2, hits give low values 0.986 | S. cerevisiae deletion strains, locus YJL187C, strain SWE1 (second series), hits give low values 0.99 | [6] 0.956 | S. cerevisiae deletion strains, locus YKL068W, hits give low values 0.994 | S. cerevisiae deletion strains, locus YKL085W, strain MDH1 (second series), hits give low values 0.958 | S. cerevisiae deletion strains, locus YKL085W, strain MDH1, hits give low values 0.958 | S. cerevisiae deletion strains, locus YKR001C, strain vps1, hits give low values 0.963 | [7] 0.848 | S. cerevisiae deletion strains, locus YLR058C, strain SHM2, hits give low values 1 | S. cerevisiae deletion strains, locus YLR102C, strain apc9, hits give low values 0.988 | [8] 0.816 | S. cerevisiae deletion strains, locus YLR268W, strain sec22, hits give low values 0.953 | S. cerevisiae deletion strains, locus YLR330W, strain CHS5, hits give low values 1.01 | S. cerevisiae deletion strains, locus YLR342W, strain FKS1 (second series), hits give low values 0.97 | S. cerevisiae deletion strains, locus YLR371W, strain rom2, hits give low values 0.998 | S. cerevisiae deletion strains, locus YLR418C, strain cdc73, hits give low values 0.959 | S. cerevisiae deletion strains, locus YML016C, strain PPZ1, hits give low values 1 | S. cerevisiae deletion strains, locus YML032C, strain rad52, hits give low values 1 | S. cerevisiae deletion strains, locus YML124C, strain tub3, hits give low values 0.987 | S. cerevisiae deletion strains, locus YMR078C, strain ctf18, hits give low values 0.959 | S. cerevisiae deletion strains, locus YMR223W, strain ubp8, hits give low values 0.979 | [9] 1 | [10] 1.02 | S. cerevisiae deletion strains, locus YNL067W, strain RPL9B, hits give low values 0.965 | S. cerevisiae deletion strains, locus YNL233W, strain BNI4, hits give low values 0.992 | S. cerevisiae deletion strains, locus YNL250W, strain rad50, hits give low values 1.01 | S. cerevisiae deletion strains, locus YNL271C, strain bni1, hits give low values 0.971 | S. cerevisiae deletion strains, locus YNL298W, strain CLA4, hits give low values 0.959 | S. cerevisiae deletion strains, locus YNL307C, strain MCK1, hits give low values 0.969 | S. cerevisiae deletion strains, locus YNR052C, strain pop2, hits give low values 1.01 | S. cerevisiae deletion strains, locus YOL012C, strain htz1 1.31 | S. cerevisiae deletion strains, locus YOL147C, strain pex11, hits give low values 0.986 | S. cerevisiae deletion strains, locus YOR061W, strain CKA2, hits give low values 0.996 | S. cerevisiae deletion strains, locus YOR069W, strain VPS5, hits give low values 0.998 | S. cerevisiae deletion strains, locus YOR136W, strain idh2, hits give low values 0.98 | S. cerevisiae deletion strains, locus YOR144C, strain elg1, hits give low values 0.987 | S. cerevisiae deletion strains, locus YOR184W, strain ser1, hits give low values 0.926 | S. cerevisiae deletion strains, locus YOR316C, strain cot1, hits give low values 0.976 | [11] 0.969 | S. cerevisiae deletion strains, locus YPR119W, strain clb2, hits give low values 0.983 | S. cerevisiae deletion strains, locus YPR141C, strain kar3, hits give low values 0.977 | S. cerevisiae deletion strains, locus YPR163C, strain tif3, hits give low values 0.97 | S. cerevisiae deletion strains, locus YPR167C, strain met16, hits give low values 0.996 | S. cerevisiae deletion strains, strain wtn01, hits give low values 0.965 | S. cerevisiae strains, strain wild type, hits give low values 0.988
